Laboratory results reported in the supplement of paper PMC10515830.
Where a name gives a salt, the structure may show the parent alone.

How the values were obtained:
Conditions in all cases: 10 µM; exposure time 6 h
[1] = test system: Danio rerio larvae (5 dpf); test: difference in excitability vs DMSO (percentage points); higher = more excitable than DMSO
Summary of the method: (§1)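 Wild-type 5 dpf zebrafish larvae in 96-well plates were given 100 µL egg water containing library compound at 10 µM final for 6 h. After 3 h of exposure, plates at 28.5 ℃ were photographed every 6 s during a 3-h programme of moving lines and 100 ms, 400Hz tones. Z-LaP Tracker (a DeepLabCut model) quantified each behaviour, averaged over 48 larvae per compound. Values are the compound mean minus the DMSO-vehicle control, in percentage points.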

[2] = test system: Danio rerio larvae (5 dpf); test: difference in startle response vs DMSO (percentage points); higher = stronger startle than DMSO
Summary of the method: as §1

[3] = test system: Danio rerio larvae (5 dpf); test: difference in activity during first hour vs DMSO (percentage points); higher = more activity than DMSO
Summary of the method: as §1

[4] = test system: Danio rerio larvae (5 dpf); test: difference in habituation to acoustic stimuli vs DMSO (percentage points); higher = more habituation than DMSO
Summary of the method: as §1

[5] = test system: Danio rerio larvae (5 dpf); test: difference in combined optomotor response to red, green and blue moving lines vs DMSO (percentage points); higher = stronger optomotor response than DMSO
Summary of the method: as §1

SMILES	difference in excitability [1]	difference in startle response [2]	difference in activity during first hour [3]	difference in habituation to acoustic stimuli [4]	difference [5]
CC(=O)c1ccc(S(=O)(=O)NC(=O)NC2CCCCC2)cc1 [Acetohexamide]	-0.755	2.86	-0.443	-3.12	2.21
CC(C)CN(C[C@@H](O)[C@H](Cc1ccccc1)NC(=O)O[C@H]1CCOC1)S(=O)(=O)c1ccc(N)cc1 [Amprenavir]	-3.12	-6.45	6.71	0.569	7.88
NS(=O)(=O)c1cc2c(cc1Cl)N=CNS2(=O)=O [Chlorothiazide]	-0.0236	-3.29	3.22	6.65	-5.74
CCCC1O[C@@H]2C[C@H]3[C@@H]4CCC5=CC(=O)C=C[C@]5(C)[C@H]4[C@@H](O)C[C@]3(C)[C@]2(C(=O)CO)O1 (stereo not given in full) [Budesonide]	4.9	-3.47	4.24	-2.87	12.5
CC[C@H]1OC(=O)[C@H](C)[C@@H](O[C@H]2C[C@@](C)(OC)[C@@H](O)[C@H](C)O2)[C@H](C)[C@@H](O[C@@H]2O[C@H](C)C[C@H](N(C)C)[C@H]2O)[C@](C)(O)C[C@@H](C)CN(C)[C@H](C)[C@@H](O)[C@]1(C)O [Azithromycin]	19.6	2.02	-4.37	-3.98	-0.0441
CN(C)c1ccc(O)c2c1C[C@H]1C[C@H]3[C@H](N(C)C)C(O)=C(C(N)=O)C(=O)[C@@]3(O)C(O)=C1C2=O [Minocycline (hydrochloride hydrate)]	3.95	-2.06	13.3	8.03	-2.24
C=CC1=C(C(=O)O)N2C(=O)[C@@H](NC(=O)/C(=N\O)c3csc(N)n3)[C@H]2SC1 [Cefdinir]	6.83	5.77	6.72	-1.11	4.15
CCOC(=O)O[C@]1(C(=O)COC(=O)CC)CC[C@H]2[C@@H]3CCC4=CC(=O)C=C[C@]4(C)[C@H]3[C@@H](O)C[C@@]21C [Prednicarbate]	10.3	3.6	-2.36	-0.38	-0.877
C#C[C@]1(O)CC[C@H]2[C@@H]3CCC4=Cc5oncc5C[C@]4(C)[C@H]3CC[C@@]21C [Danazol]	6.6	-7.24	-23.6	-10.4	-17.8
NS(=O)(=O)c1cc(Cl)c(Cl)c(S(N)(=O)=O)c1 [Dichlorphenamide]	1.47	-2.89	-2.19	-4.78	-8.01
CC(C)(C)c1cc(C(C)(C)C)c(NC(=O)c2c[nH]c3ccccc3c2=O)cc1O [Ivacaftor]	2	-4.58	-10	-2.59	5.49
CC(=O)OCC(=O)[C@@]12N=C(C)O[C@@H]1C[C@H]1[C@@H]3CCC4=CC(=O)C=C[C@]4(C)[C@H]3[C@@H](O)C[C@@]12C [Deflazacort]	13.1	3.69	-3.59	-1.6	13.9
